Test results published in PubChem BioAssay (EPA / NIEHS).
Inconclusive results are not listed. The source made the active and inactive calls. Rule for the calls, unless noted: active = hit-call score of the fitted dose curve at least 0.9, where 1 is the maximum; inactive = score below 0.9.

Columns and labels:
[1] = read-out: E-selectin (Homo sapiens) (UniProt P16581); assay: BSK_3C_Eselectin: BioMAP Diversity Plus: 3C Assay for Eselectin Biomarker Activity (AID 2283015); conditions: primary human endothelial cells (HUVEC); actives raise or lower the signal;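 note: cell surface E-selectin protein quantified by ELISA 24 h after dosing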
In short: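 E-selectin ELISA readout, fitted bidirectionally relative to DMSO, taken 24 h post-dosing in HUVEC cultures of the 3C system. Overt cytotoxicity tracked with sulforhodamine B staining of parallel wells.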

[2] = read-out: Interleukin-1 alpha (IL1a), IL1A (gene 3552); assay: BSK_BE3C_IL1a: BioMAP Diversity Plus: BE3C Assay for Interleukin-1 alpha (IL1a) Biomarker Activity (AID 2283016); conditions: primary human bronchial epithelial cells; actives raise or lower the signal
In short: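 Measured in human lung primary bronchial epithelial cells: IL-1a by ELISA at 24 h after dosing, with bidirectional fitting against DMSO.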

[3] = read-out: Monocyte Chemoattractant Protein-1 (MCP1), CCL2 (gene 6347); assay: BSK_3C_MCP1: BioMAP Diversity Plus: 3C Assay for Monocyte Chemoattractant Protein-1 (MCP1) Biomarker Activity (AID 2283017); conditions: primary human endothelial cells (HUVEC); actives raise or lower the signal
In short: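 MCP-1 was measured by ELISA 24 h after dosing in primary HUVEC 3C cultures and fitted in both directions relative to DMSO; cytotoxicity was checked by SRB total-protein staining in parallel wells.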

[4] = read-out: Monocyte Chemoattractant Protein-1 (MCP1), CCL2 (gene 6347); assay: BSK_4H_MCP1: BioMAP Diversity Plus: 4H Assay for Monocyte Chemoattractant Protein-1 (MCP1) Biomarker Activity (AID 2283018); conditions: primary human endothelial cells (HUVEC); actives raise or lower the signal
In short: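 Primary human umbilical vein endothelium is exposed to chemical for 24 h before MCP-1 is assayed by ELISA. Concentration-response fitted bidirectionally relative to DMSO.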

[5] = read-out: Human Leukocyte Antigen - DR isotype (HLADR), HLA-DRA (gene 3122); assay: BSK_3C_HLADR: BioMAP Diversity Plus: 3C Assay for Human Leukocyte Antigen - DR isotype (HLADR) Biomarker Activity (AID 2283019); conditions: primary human endothelial cells (HUVEC); actives raise or lower the signal
In short: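 Bidirectional fitting against DMSO was applied to the HLA-DR ELISA signal from human umbilical vein endothelial cells, 24 h post-dose. Cytotoxicity came from parallel SRB total-protein staining; 3C proliferation was counted by SRB at 48 h.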

[6] = read-out: Interleukin-8 (IL8), CXCL8 (gene 3576); assay: BSK_3C_IL8: BioMAP Diversity Plus: 3C Assay for Interleukin-8 (IL8) Biomarker Activity (AID 2283020); conditions: primary human endothelial cells (HUVEC); actives raise or lower the signal
In short: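 Using DMSO-treated wells as the baseline, bidirectional curve fitting was applied to ELISA-measured IL-8 from human umbilical vein endothelial cultures sampled 24 h after compound addition.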

[7] = read-out: Monokine induced gamma interferon (MIG), CXCL9 (gene 4283); assay: BSK_3C_MIG: BioMAP Diversity Plus: 3C Assay for Monokine induced gamma interferon (MIG) Biomarker Activity (AID 2283021); conditions: primary human endothelial cells (HUVEC); actives raise or lower the signal
In short: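 ELISA-measured MIG in dosed HUVEC 3C cultures at 24 h, analysed by bidirectional fitting with DMSO defining baseline activity.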

[8] = molecular target: human Vitamin D Receptor (VDR), VDR (gene 7421) (UniProt P11473); assay: ATG_VDR_TRANS: Attagene TRANS-FACTORIAL HepG2 Assay for human Vitamin D Receptor (VDR) (AID 2283022; active = hit-call score of the fitted dose curve at least 0.9, where 1 is the maximum)
In short: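 Transactivation by an exogenous VDR-Gal4 chimera in transiently transfected HepG2 cells was measured as reporter transcript level 24 hours after chemical treatment. RT-PCR products were analysed by capillary electrophoresis and fitted in the positive direction relative to DMSO.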

[9] = BSK_3C_SRB: Viability Assessment in the BioMAP Diversity Plus: 3C Assay (AID 2283023); conditions: primary human endothelial cells (HUVEC);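 note: fitted both ways against DMSO so a hit may be signal rise or drop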
In short: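 Cytotoxicity readout in parallel HUVEC 3C cultures: after 24 h compound exposure, cells fixed with 10% TCA, stained with 0.1% SRB and read at 560 nm. Gain or loss relative to DMSO fitted.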

[10] = read-out: Matrix Metallopeptidase 1 (MMP1), MMP1 (gene 4312); assay: BSK_BE3C_MMP1: BioMAP Diversity Plus: BE3C Assay for Matrix Metallopeptidase 1 (MMP1) Biomarker Activity (AID 2283024); conditions: primary human bronchial epithelial cells; actives raise or lower the signal
In short: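 In this multiplexed primary-cell system, human bronchial epithelium received chemicals for 24 h before an ELISA for MMP1. Values reflect bidirectional fits normalised to the DMSO baseline.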

[11] = BSK_3C_Vis: BioMAP Diversity Plus: 3C Assay for Morphology Visualization (AID 2283025); conditions: primary human endothelial cells (HUVEC);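 note: fitted both ways so gain or loss versus DMSO counts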;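 for AC50: light microscopy image of cell morphology used as background control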
In short: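 Light-microscopy morphology readout, 24 h exposure, human primary umbilical vein endothelium; analysed relative to DMSO with bidirectional fitting.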

[12] = read-out: Pselectin, SELP (gene 6403); assay: BSK_4H_Pselectin: BioMAP Diversity Plus: 4H Assay for Pselectin Biomarker Activity (AID 2283026); conditions: primary human endothelial cells (HUVEC); actives raise or lower the signal
In short: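 Bidirectional fits against DMSO gave the endpoint. Cells: primary human umbilical vein endothelium, chemical-treated for 24 h before ELISA detection of P-selectin.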

[13] = BSK_4H_SRB: Viability Assessment in the BioMAP Diversity Plus: 4H Assay (AID 2283027); conditions: primary human endothelial cells (HUVEC);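 note: cells exposed to compound for 24 h before staining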;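 for AC50: curves fitted both ways versus DMSO so AC50 may be loss or gain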
In short: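 Cytotoxicity read-out in primary human endothelial cells: after 24 h compound exposure, cells were TCA-fixed (10%), stained with 0.1% SRB and absorbance taken at 560 nm. Values fitted in both directions relative to DMSO.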

[14] = BSK_BE3C_SRB: Viability Assessment in the BioMAP Diversity Plus: BE3C Assay (AID 2283028); conditions: primary human bronchial epithelial cells
In short: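 Cytotoxicity read-out: SRB (0.1%) staining of TCA-fixed (10%) human lung bronchial epithelial cells, absorbance 560 nm, 24 h post-dosing. Curves fitted both directions relative to DMSO.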

[15] = read-out: Thrombomodulin, THBD (gene 7056); assay: BSK_3C_Thrombomodulin: BioMAP Diversity Plus: 3C Assay for Thrombomodulin Biomarker Activity (AID 2283029); conditions: primary human endothelial cells (HUVEC); actives raise or lower the signal
In short: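 In a multiplexed primary-cell system, human umbilical vein endothelium received chemical and was assayed 24 h later for thrombomodulin by ELISA. Parallel cultures were SRB-stained (0.1% SRB after 10% TCA fixation, read at 560 nm) to flag cytotoxicity.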

[16] = read-out: Urokinase-type plasminogen activator receptor (uPAR), PLAUR (gene 5329); assay: BSK_4H_uPAR: BioMAP Diversity Plus: 4H Assay for Urokinase-type plasminogen activator receptor (uPAR) Biomarker Activity (AID 2283030); conditions: primary human endothelial cells (HUVEC); actives raise or lower the signal
In short: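 uPAR level read by ELISA on HUVEC cultures (BioMAP 4H) 24 h post-dosing, analyzed for gain or loss relative to DMSO. Parallel SRB staining assessed overt cytotoxicity.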

[17] = read-out: Vascular endothelial growth factor receptor 2 (Homo sapiens) (UniProt P35968); assay: BSK_4H_VEGFRII: BioMAP Diversity Plus: 4H Assay for Vascular endothelial growth factor receptor 2 (VEGFR2) Biomarker Activity (AID 2283031); conditions: primary human endothelial cells (HUVEC); actives raise or lower the signal
In short: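 Measured by ELISA after 24 h of compound treatment: VEGFR2 on primary human umbilical vein endothelial cells, fitted in both directions relative to DMSO. Parallel cultures received SRB staining (560 nm) for overt cytotoxicity.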

[18] = read-out: Human Leukocyte Antigen - DR isotype (HLADR), HLA-DRA (gene 3122); assay: BSK_BE3C_HLADR: BioMAP Diversity Plus: BE3C Assay for Human Leukocyte Antigen - DR isotype (HLADR) Biomarker Activity (AID 2283032); conditions: primary human bronchial epithelial cells; actives raise or lower the signal
In short: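 BioMAP BE3C format: human bronchial epithelium, 24 h compound treatment, ELISA detection of HLA-DR, with bidirectional analysis relative to DMSO.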

[19] = read-out: Vascular cell adhesion molecule 1 (VCAM1), VCAM1 (gene 7412); assay: BSK_4H_VCAM1: BioMAP Diversity Plus: 4H Assay for Vascular cell adhesion molecule 1 (VCAM1) Biomarker Activity (AID 2283033); conditions: primary human endothelial cells (HUVEC); actives raise or lower the signal
In short: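 In this human endothelial (HUVEC) system, biomarker ELISA was run 24 h after compound addition, and total protein in parallel wells was assessed by SRB at 560 nm; DMSO served as negative control.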

[20] = read-out: Interferon-gamma inducible Protein 10 (IP10), CXCL10 (gene 3627); assay: BSK_BE3C_IP10: BioMAP Diversity Plus: BE3C Assay for Interferon-gamma inducible Protein 10 (IP10) Biomarker Activity (AID 2283034); conditions: primary human bronchial epithelial cells; actives raise or lower the signal
In short: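 BE3C cells (human bronchial epithelial, primary); 24 h exposure; ELISA for IP-10; DMSO-referenced bidirectional fit.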

Measured: AC50

Sequence of human Vitamin D Receptor (VDR), VDR (gene 7421) (P11473 whole entry, looked up, the tested form may be a part): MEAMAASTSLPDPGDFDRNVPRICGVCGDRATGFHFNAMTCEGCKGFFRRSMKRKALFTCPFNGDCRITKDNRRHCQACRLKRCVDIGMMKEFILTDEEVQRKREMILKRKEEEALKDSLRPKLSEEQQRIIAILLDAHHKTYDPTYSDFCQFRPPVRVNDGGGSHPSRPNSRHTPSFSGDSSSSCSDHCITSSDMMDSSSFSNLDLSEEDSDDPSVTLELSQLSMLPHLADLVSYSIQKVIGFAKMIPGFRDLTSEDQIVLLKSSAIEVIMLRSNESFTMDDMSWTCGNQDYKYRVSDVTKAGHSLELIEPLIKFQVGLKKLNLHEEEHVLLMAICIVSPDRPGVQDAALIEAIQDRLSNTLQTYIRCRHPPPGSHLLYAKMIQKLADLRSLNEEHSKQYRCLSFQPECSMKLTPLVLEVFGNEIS
Sequence of E-selectin (Homo sapiens) (P16581 whole entry, looked up): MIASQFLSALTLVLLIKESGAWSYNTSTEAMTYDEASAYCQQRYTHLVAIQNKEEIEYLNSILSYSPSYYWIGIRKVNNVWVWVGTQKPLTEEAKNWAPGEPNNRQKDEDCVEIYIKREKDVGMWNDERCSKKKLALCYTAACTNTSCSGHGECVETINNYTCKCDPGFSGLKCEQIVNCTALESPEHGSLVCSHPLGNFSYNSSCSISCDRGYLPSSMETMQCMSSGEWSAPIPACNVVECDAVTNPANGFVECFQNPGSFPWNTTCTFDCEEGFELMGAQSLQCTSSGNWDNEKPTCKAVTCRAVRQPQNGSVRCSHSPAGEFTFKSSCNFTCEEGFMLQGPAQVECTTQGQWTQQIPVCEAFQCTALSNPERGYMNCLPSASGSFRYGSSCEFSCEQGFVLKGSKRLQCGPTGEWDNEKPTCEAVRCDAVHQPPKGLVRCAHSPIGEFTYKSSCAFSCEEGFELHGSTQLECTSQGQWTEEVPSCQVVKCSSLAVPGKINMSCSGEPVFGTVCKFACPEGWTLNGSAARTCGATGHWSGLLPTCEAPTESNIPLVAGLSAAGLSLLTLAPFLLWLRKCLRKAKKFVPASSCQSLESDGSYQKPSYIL

C1N2CN3CN1CN(C2)C3
inactive: [1] | [2] | [3] | [4] | [5] | [6] | [7] | [8] | [9] | [10] | [11] | [12] | [13] | [14] | [15] | [16] | [17] | [18] | [19] | [20]

CC1(C)C(=O)N(Br)C(=O)N1Br
inactive: [1] | [2] | [3] | [4] | [5] | [6] | [7] | [8] | [9] | [10] | [11] | [12] | [13] | [14] | [15] | [16] | [17] | [18] | [19]

CC(=O)c1ccc2c(c1)[C@H](NC(=O)c1ccc(F)cc1)[C@@H](O)C(C)(C)O2
inactive: [1] | [2] | [3] | [4] | [5] | [6] | [7] | [9] | [10] | [11] | [12] | [13] | [14] | [15] | [16] | [17] | [18] | [19]

CNCc1ccc(NC(=O)c2c[nH]c3c2C(=O)CCC3)cc1
inactive: [2] | [3] | [4] | [5] | [6] | [7] | [8] | [9] | [10] | [11] | [12] | [13] | [14] | [15] | [16] | [17] | [18] | [19]

O=C(OC[C@H]1O[C@@H](OC(=O)c2cc(O)c(O)c(OC(=O)c3cc(O)c(O)c(O)c3)c2)[C@H](OC(=O)c2cc(O)c(O)c(OC(=O)c3cc(O)c(O)c(O)c3)c2)[C@@H](OC(=O)c2cc(O)c(O)c(OC(=O)c3cc(O)c(O)c(O)c3)c2)[C@@H]1OC(=O)c1cc(O)c(O)c(OC(=O)c2cc(O)c(O)c(O)c2)c1)c1cc(O)c(O)c(OC(=O)c2cc(O)c(O)c(O)c2)c1
active: [2] 7.85 µM | [4] 6.1 µM | [5] 9.13 µM | [9] 9.7 µM | [10] 10.8 µM | [12] 6.1 µM | [16] 3.15 µM | [18] 8.27 µM | [19] 9.44 µM | [20] 9.85 µM
inactive: [1] | [6] | [7] | [11] | [13] | [14] | [15] | [17]

CC(C)=CCC/C(C)=C\CO
inactive: [2] | [3] | [4] | [5] | [6] | [7] | [8] | [9] | [10] | [11] | [12] | [13] | [14] | [15] | [16] | [17] | [18] | [19]

Cc1ccc(S(=O)(=O)O)cc1C
inactive: [1] | [2] | [4] | [5] | [6] | [7] | [8] | [9] | [10] | [11] | [12] | [13] | [14] | [15] | [16] | [17] | [18] | [19] | [20]

Cc1ccc(N)cc1O
inactive: [1] | [2] | [4] | [5] | [6] | [7] | [8] | [9] | [10] | [11] | [12] | [13] | [14] | [15] | [16] | [17] | [18] | [19] | [20]

CCOCCOCCOCCO
inactive: [1] | [2] | [4] | [5] | [6] | [7] | [8] | [9] | [10] | [11] | [12] | [13] | [14] | [15] | [16] | [17] | [18] | [19] | [20]

COC(=O)c1c(Cl)c(Cl)c(C(=O)OC)c(Cl)c1Cl
active: [11] 39 µM
inactive: [1] | [2] | [4] | [5] | [6] | [7] | [9] | [10] | [12] | [13] | [14] | [15] | [16] | [17] | [18] | [19]

CCOCCO
inactive: [1] | [2] | [4] | [5] | [6] | [7] | [9] | [10] | [11] | [12] | [13] | [14] | [15] | [16] | [17] | [18] | [19] | [20]

O=c1n(CC2CO2)c(=O)n(CC2CO2)c(=O)n1CC1CO1 (stereo not given)
inactive: [2] | [4] | [7] | [8] | [10] | [14] | [15] | [16] | [17]
active: [3] 20 µM | [5] 21.5 µM | [6] 13.2 µM | [9] 17.5 µM | [11] 39 µM | [12] 11.8 µM | [13] 15.1 µM | [18] 34.7 µM | [19] 23.4 µM

CN(C)c1ccc(N=NS(=O)(=O)O)cc1
inactive: [1] | [2] | [4] | [5] | [6] | [7] | [8] | [9] | [10] | [11] | [12] | [13] | [14] | [15] | [16] | [17] | [18] | [20]
active: [19] 8.31 µM
